Laboratory results: PubChem BioAssay AID1347070 (National Center for Advancing Translational Sciences (NCATS), 2019)
About 20 (0.02%) of roughly 94,000 compounds were called active. Another 1% or so got no clear call; they are omitted. Calls come from the whole dose curve; as a rule, active = well fitted activation curve with a large enough effect; inconclusive = small, poorly fitted or top-dose-only effect; inactive = flat fitted curve, though single readings scatter. The list is a sample of the results.

Assay: qHTS of alpha-syn Inhibitors: NCGC Sytravon Library Screen
Conditions: S. cerevisiae alpha-synuclein toxicity rescue, BacTiter-Glo growth, 24 h; series mostly up to 46.1 µM
Text: The goal of this project is to identify new chemical probes capable of reversing the toxicity associated with the Parkinson disease-related protein, alpha-synuclein. Compounds will be selected on their ability to restore growth in yeast cells expressing toxic levels of alpha-synuclein. These compounds will provide a complementary approach to deciphering the tangled mechanisms of toxicity and protection that we have uncovered through genome-wide genetic screens and are beginning to uncover in a large-scale proteomics analysis with mass spectroscopy. To this end, a miniaturized assay was developed to be screened against the Molecular Libraries Small Molecule Repository (MLSMR) to discover alpha-synuclein inhibitors. […] The phenotype of interest will be that of an Activator and this screen is run against the NCGC Sytravon Library collection. NIH Chemical Genomics Center [NCGC] NIH Molecular Libraries Probe Centers Network [MLPCN] MLPCN Grant: NS060957 Assay Submitter (PI): Susan Lindquist, Whitehead Institute/MIT
Dispense 2.5 microL yeast galactose medium per 1536-well plate, pin compound, dispense 2.5 microL alpha-synuclein expressing yeast in galactose medium at OD600=0.02 (pregrown in raffinose medium to mid-log phase) per well, incubate for 24 hr at 30 deg C, and cell growth will be measured using 5 microL of Bactiter/Glo reagent to entire plate and read using Luminescence Protocol in ViewLux.

Row | Structure (SMILES) | outcome
1 | CCOC(=O)c1sc(NC(=O)c2sc(C)nc2C)nc1C | inactive
2 | CCN(CC(=O)NCCc1ccccc1)S(=O)(=O)c1ccccc1 | inactive
3 | CCc1ccccc1OCC(=O)Nc1ccc2c(c1)OCCO2 | inactive
4 | CCN(CC)CCn1c2c(c(SCC(=O)Nc3ccc(C(C)C)cc3)nc1=O)CCC2 | inactive
5 | CCC(=O)c1ccc(OCC(=O)N(CC)CC2COc3ccccc3O2)cc1 (configuration not stated) | inactive
6 | CC(=O)Nc1ccc2nc(NC(=O)CS(=O)(=O)c3ccc(F)cc3)sc2c1 | inactive
7 | COc1ccc(NC(=O)CCC(=O)Nc2cc(OC)c(NC(=O)c3ccco3)cc2OC)c(OC)c1 | inactive
8 | COc1cc(NC(=O)CN(C)S(=O)(=O)c2ccc3nc(C)sc3c2)cc(OC)c1 | inactive
9 | CCCCn1c(SCC(=O)N2CCOCC2)nc2c1c(=O)n(C)c(=O)n2C | inactive
10 | CSc1nnc(C2CCCN(CC(=O)Nc3ccccc3N3CCOCC3)C2)n1C(C)C (configuration not stated) | inactive
11 | Cc1cc2cc3n(c2nn1)N=C(Cl)CC3 | inactive
12 | CCOc1ccc(-c2n[nH]c(C)c2-c2ccccn2)c(O)c1 | inactive
13 | O=C(Nc1cc(F)ccc1F)c1ccc2c(=O)n3c(nc2c1)CCC3 | inactive
14 | COc1ccc(NC(=O)CC2C(=O)NC3CCCCC3N2C(=O)c2ccc(F)cc2)cc1 (configuration not stated) | inactive
15 | O=C(Nc1ccc(F)c([N+](=O)[O-])c1)C1CCCO1 (configuration not stated) | inactive
16 | CCOC(=O)c1[nH]cnc1C(=O)Nc1ccccc1C | inactive
17 | O=C(c1ccccc1)N1CCN(C(=O)c2cc3nc(-c4ccccc4)cc(C(F)(F)F)n3n2)CC1 | inactive
18 | O=S(=O)(Nc1ccccc1Br)c1cccs1 | inactive
19 | O=C(Nc1ccccc1C(=O)N1CCCCC1)c1ccco1 | inactive
20 | COc1cccc(N2CC(NS(=O)(=O)c3cccs3)CC2=O)c1 (configuration not stated) | inactive
21 | Cc1cn([C@H]2C[C@H](O)[C@@H](CNC(=O)[C@H](N)Cc3cccnc3)O2)c(=O)[nH]c1=O | inactive
22 | COC(=O)c1cc(OCC(=O)NC2CCCc3ccccc32)cc(C(=O)OC)c1 (configuration not stated) | inactive
23 | O=C(Cc1ccccc1)NNC1CC(=O)N(c2ccc(Br)cc2)C1=O (configuration not stated) | inactive
24 | CCOC(=O)C1=C(c2ccccc2)NC(=S)NC1c1ccc(Cl)cc1 (configuration not stated) | inactive

Row | Structure (SMILES) | outcome
25 | COc1ccc(-n2c(-c3ccc(Cl)cc3)n[nH]c2=S)c(OC)c1 | inactive
26 | COc1ccc(CC(=O)NC(C)CCc2ccccc2)cc1 (configuration not stated) | inactive
27 | C/C(CC(=O)NC(C)c1ccccc1)=N\NC(N)=S (configuration not stated) | inactive
28 | CN(C)c1ccc(C(=S)N2CCN(C(=S)Nc3ccc(Cl)cc3)CC2)cc1 | inactive
29 | CCCOc1ccc(/C=N/NC(=O)C2CC2)c(OCCC)c1 | inactive
30 | CCOC(=O)Cc1ncccc1C(=O)Nc1ccc(OC)cc1 | inactive
31 | COc1ccc(CN2C(=O)C(CC(=O)NCCCCc3ccccc3)CC(C(=O)N3CCOCC3)=C2C)cc1 (configuration not stated) | inactive
32 | CCOC(=O)c1c(NC(=O)COC(=O)c2ccc(S(=O)(=O)C(F)F)cc2)sc(C(=O)N(C)C)c1C | inactive
33 | CC(=O)Nc1ccc(C(=O)NNC(=O)CCCCC(=O)NNC(=O)c2ccc(NC(C)=O)cc2)cc1 | inactive
34 | O=C(O)CC12CC3CC(C1)CC(n1ncc(NCc4ccc(F)cc4)c(Cl)c1=O)(C3)C2 | inactive
35 | CCOc1cc2c(Cl)ncnc2c(OCC)c1OCC | inactive
36 | COc1ccc(N2CCN(C(=O)[C@@H](NC(=O)c3cc(OC)cc(OC)c3)C(C)C)CC2)cc1 | inactive
37 | O=C(NCCOc1ccccc1)c1ccccc1F | inactive
38 | O=C(CSc1nnc(CN2CCCC2)n1-c1ccc(F)cc1)c1ccc2c(c1)OCO2 | inactive
39 | C[C@H]1CN(c2ccc(Br)cc2)C(=O)[C@@H]1CC(=O)Nc1ccc(Br)cc1 | inactive
40 | COC(=O)CNC(=O)c1cc(-c2ccncc2)nc2ccccc12 | inactive
41 | O=C(NC1CCCC1)c1cc(-c2ccccc2)on1 | inactive
42 | CCOc1ccc(C(CC(=O)O)n2cnnn2)cc1OC (configuration not stated) | inactive
43 | COCCN(Cc1nc(-c2ccc(C(F)(F)F)cc2)no1)C(C)C | inactive
44 | CC(Nc1nc(C(F)(F)F)nc2ccccc12)c1cccs1 (configuration not stated) | inactive
45 | CCc1noc(C)c1C(=O)OCC(=O)c1ccc(NC(=O)CC(C)C)cc1 | inactive
46 | CCc1nc2c(=O)[nH]cnc2o1 | inactive
47 | CN(Cc1ccc(F)cc1Cl)S(=O)(=O)c1cccs1 | inactive
48 | O=C(OCC(=O)N1CCCCCC1)c1cccc(Cl)c1Cl | inactive

Row | Structure (SMILES) | outcome
49 | O=C(CN1CCCCC1)NC(=O)Nc1ccccc1F | inactive
50 | Cc1ccc(O)c(NC(=O)c2cc(-c3ccco3)on2)c1 | inactive
51 | CCOC(=O)Cc1cc(=O)[nH]c(/N=C(\N)Nc2ccc(OC)cc2)n1 | inactive
52 | COc1ccccc1N(C)C(=O)c1cc(S(=O)(=O)N2CCc3ccccc32)cn1C | inactive
53 | COc1ccc(-c2ccc3[nH]c4c(c3c2)CCN2C[C@H]3[C@H](C)ON(C)[C@H]3C[C@@H]42)cc1 | inactive
54 | CC(=O)Nc1ccccc1NC(=O)c1cc(C)cc(C)c1 | inactive
55 | O=C(COC(=O)Cc1ccc(Cl)cc1Cl)NCc1ccco1 | inactive
56 | Cc1cc(=O)c2ccc(NC(=O)c3ccccc3)cc2[nH]1 | inactive
57 | Cc1cc2c3ccccc3[nH]c(=O)n2n1 | inactive
58 | COc1cccc(COC(=O)C2CCN(S(=O)(=O)c3cccs3)CC2)c1OC | inactive
59 | CSc1nc(-c2ccco2)nn1C(=O)c1ccccc1Cl | inactive
60 | COc1ccc(C=C2CCC3C(CCCC34OCCO4)C2=O)cc1 (configuration not stated) | inactive
61 | Cc1cccc(NC(=O)c2cc([N+](=O)[O-])ccc2N2CCN(C)CC2)c1 | inactive
62 | CCN(CCNC(=O)C1=C(C)C(=O)OC12CCC(C)CC2)c1ccccc1 (configuration not stated) | inactive
63 | CCCCN1C(=O)C(CC(=O)NC(c2ccccc2)c2ccccc2)CC(C(=O)N2CCOCC2)=C1C (configuration not stated) | inactive
64 | COCCn1c(C)cc(C(=O)COC(=O)/C=C/c2cccc(OC)c2)c1C | inactive
65 | C[C@@H]1CN([C@@H](C)CO)C(=O)c2cc(NS(C)(=O)=O)ccc2O[C@@H](C)CCCCO[C@H]1CN(C)C(=O)Nc1ccc2c(c1)OCO2 | inactive
66 | COc1ccc(C(=O)COC(=O)CNC(=O)c2cccs2)cc1Br | inactive
67 | Cc1ccccc1NS(=O)(=O)CCCCC(Cl)(Cl)Cl | inactive
68 | CC1CCN(C(=O)CCNC(=O)c2ccccc2)CC1 | inactive
69 | CC(C)CN(C(=O)COC(=O)c1ccc2ccccc2c1)c1c(N)n(Cc2ccccc2)c(=O)[nH]c1=O | inactive
70 | COc1ccc(/C=C(\NC(=O)c2ccccc2)C(=O)NCCN2CCOCC2)cc1OC | inactive
71 | Cc1ccc(SCCC(=O)Nc2cc(C)on2)cc1 | inactive
72 | Cc1onc(-c2ccccc2Cl)c1C(=O)OCc1nnc(-c2ccccc2)o1 | inactive
